Most compounds without a hit are left out; they make up all but 27% or so of the library.
CYP2C19 inhib – blockers of cytochrome P450 2C19 activity – biochemical, luminescence, ADME assay, primary screen | P33261 | inhibition, % at 5 µM | CYP2C19 Supersomes, luciferin-H EGE luminescence, 30 min | AID 778, 2007 | hit rate 21% among 96,000;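 active = CYP2C19 inhibition above a set limit at 5 µM in the primary screen, cut at about 50% in these data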;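 note: plate controls were negative control wells for no effect and 2.5 mM tranylcypromine positive control for full effect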
Target sequence (P33261 whole entry, looked up): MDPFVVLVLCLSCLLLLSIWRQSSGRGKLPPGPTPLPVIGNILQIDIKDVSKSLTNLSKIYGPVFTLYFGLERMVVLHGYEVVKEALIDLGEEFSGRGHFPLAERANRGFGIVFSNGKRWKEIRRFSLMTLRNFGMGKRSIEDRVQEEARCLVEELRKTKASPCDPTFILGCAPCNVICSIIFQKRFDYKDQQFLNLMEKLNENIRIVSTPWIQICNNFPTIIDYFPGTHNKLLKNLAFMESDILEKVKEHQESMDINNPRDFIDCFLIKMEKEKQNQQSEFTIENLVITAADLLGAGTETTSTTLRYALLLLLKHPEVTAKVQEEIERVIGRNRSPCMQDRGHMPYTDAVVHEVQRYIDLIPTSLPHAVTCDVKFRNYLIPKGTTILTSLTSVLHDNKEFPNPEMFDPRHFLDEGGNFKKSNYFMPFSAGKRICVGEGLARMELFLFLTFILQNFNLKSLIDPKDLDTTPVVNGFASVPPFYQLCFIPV
CYP2C19 act – human CYP2C19 activators, primary screen, biochemical, luminescence; Cytochrome P450 2C19 (Homo sapiens), P33261; recombinant CYP2C19, luciferin-H EGE luminescence; hits give high values; 0 = fully inhibited enzyme, 1 = untreated enzyme; activation factor at 5 µM; 96,000 tested, under 10 active; AID 1025, 2008;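 active = activation factor of at least 2 at 5 µM in the primary screen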;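 note: 0 = wells with 2.5 mM tranylcypromine and 1 = vehicle-only wells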
CYP2C9 inh – blockers of cytochrome P450 2C9 activity – biochemical, luminescence, ADME assay, primary screen; hit rate 20% among 96,000; inhibition, % at 5 µM; AID 777, 2007; CYP2C9 Supersomes, luciferin-H conversion; P11712;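 active = blocking of liver enzyme CYP2C9 beyond about 50% at 5 µM, limit read from the data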
CYP2C9 activ – human CYP2C9 activators, primary screen, biochemical, luminescence. Cytochrome P450 2C9 (Homo sapiens), P11712. recombinant CYP2C9, luciferin-H conversion; hits give high values; factor 1 = untreated enzyme, 0 = blocked. activation factor at 5 µM. hit rate 1.4% among 96,000. AID 1024, 2008;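 active = activation factor of 2 or more for CYP2C9 at a 5 µM dose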;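 note: 0 = sulfaphenazole-blocked wells and 1 = vehicle-only wells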
Cav32 inh – Cav3.2 calcium influx blockers – cell-based, Fluo-4 calcium fluorescence, FDSS, MLSMR library, primary screen | Cav3.2-expressing cells; hits give low values | B-score at 10 µM | AID 449739, 2010 | hit rate 4% among 100,000 | Voltage-dependent T-type calcium channel subunit alpha-1H (Homo sapiens), O95180;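 active = single-dose well whose peak fluorescence ratio is a statistical outlier from its plate by either plate-standardised score or position-corrected B-score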
Active calls of the source: *; / = not tested or not shown.

SMILES	CYP2C19 inhib	CYP2C19 act	CYP2C9 inh	CYP2C9 activ	Cav32 inh
Cc1ccc(NC(=O)O/N=C2\CCCCC2c2ccc([N+](=O)[O-])cc2[N+](=O)[O-])cc1 (centres undefined)	41	0.6	82*	0.2	/
Cc1ccc(S(=O)(=O)N2CCN(C(=O)c3ccccc3)CC2)cc1	34	0.7	12	0.9	0.66
CC12CC(NC(=O)N1c1cccc(C(=O)Nc3ncn[nH]3)c1)c1ccccc1O2 (centres undefined)	5	1	27	0.7	-0.75
O=C(CSC1CCCCC1)Nc1nccs1	84*	0.2	42	0.6	/
Cc1ccc(-c2nc3cnccn3c2Nc2ccc3c(c2)OCO3)cc1	78*	0.2	86*	0.1	-1.2
COc1cccc(COc2ccc3c(C)c(Cc4ccccc4)c(=O)oc3c2)c1	/	/	/	/	-3.7*
CCO/C=N/c1c(C#N)c2c(c(=S)n1C)COC(C)(C)C2	66*	0.3	49	0.5	-0.5
CCSc1nc2c(c(=O)[nH]1)C(c1ccncc1)C(C(=O)OC)=C(C)N2 (centres undefined)	76*	0.2	52*	0.5	/
Cc1ccc2nc(Cc3ccc(N)cc3)oc2c1	69*	0.3	32	0.7	-0.78
Cc1ccc(/C=C2/NC(=O)N(c3ccccc3)C2=O)o1	68*	0.3	-6	1.1	0.95
O=C(NC1CC1)C1=C[C@@H](C2CCCCC2)C[C@@H](OCCCCO)O1	/	/	/	/	1.9
Cc1cc(C)n2c(SCc3ccc(Cl)cc3Cl)nnc2n1	70*	0.3	-56	1.6	-0.35
Cc1ccc(C(=O)N2CCC3(CC2)Oc2ccc(F)cc2C(=O)C32CC(c3ccccc3)=NO2)s1 (centres undefined)	/	/	/	/	-1.5
Cc1nnc(NC(=O)CSc2nccn2C)s1	/	/	/	/	-0.86
Cc1ccc(C(C)C)c(OCCCN2C(=O)NC(C)(C)C2=O)c1	90*	0.1	54*	0.5	-0.027
CCn1cc(C(=O)NCCCN2CCC(C)CC2)c(=O)c2cc(S(=O)(=O)N3CCCC3)ccc21	-5	1	14	0.9	0.67
CC(=O)Nc1cc(NC(C)=O)cc(C(=O)OCC(=O)N2CC(C)OC(C)C2)c1 (centres undefined)	-10	1.1	6	0.9	0.33
CSc1nc(SCC(=O)NC(c2ccccc2)c2ccccc2)c2c3c(sc2n1)CN(C)CC3	44	0.6	57*	0.4	-1.9
CC(Oc1ccc(Cl)cc1)C(=O)Nc1nccs1 (centres undefined)	41	0.6	37	0.6	-0.48
CC(=O)c1sc(Nc2nc(C)cc(C)n2)nc1C	15	0.9	73*	0.3	-0.99
Cc1ccc2c(C)[nH]c(=O)cc2c1	4	1	4	1	-0.0049
O=C1N2c3ccccc3CCc3cccc(c32)C1(O)C(F)(F)F (centres undefined)	52*	0.5	34	0.7	-5.6*
COC(=O)c1[nH]cnc1C(=O)c1ccccc1	-2	1	-9	1.1	0.46
O=C(NCc1ccccn1)c1cn(CCc2ccccc2)nn1	-5	1	-13	1.1	0.58
CCOC(=O)COc1ccc2c3c(c(=O)oc2c1C)CCC3	65*	0.4	79*	0.2	-0.0066
SMILES	CYP2C19 inhib	CYP2C19 act	CYP2C9 inh	CYP2C9 activ	Cav32 inh
COc1ccc(OC)c(C(c2nnnn2Cc2ccccc2)N2CCN(C)CC2)c1 (centres undefined)	12	0.9	4	1	0.056
COc1ccc(OC)c(-c2cc(C3CCN(c4ncccc4[N+](=O)[O-])CC3)[nH]n2)c1	22	0.8	49	0.5	-2.7
COC(=O)c1c(CSc2ccc(C)c(C)c2)noc1C(=O)NCc1ccc(OC)cc1	65*	0.3	75*	0.2	-2.2
O=C(CSCCO)Nc1nccs1	6	0.9	-24	1.2	-0.1
COc1ccccc1C(=O)NC(CCSC)C(=O)NCC(c1ccco1)N(C)C (centres undefined)	69*	0.3	67*	0.3	0.04
COc1ncccc1-c1nnn(-c2ccccc2)n1	/	/	/	/	0.035
CC1=C(C(=O)N2CCOCC2)C(c2ccccc2F)C2=C(CCCC2=O)N1 (centres undefined)	10	0.9	-4	1	0.84
COc1cc(-c2nnc(SCc3cc(=O)oc4cc(C)ccc34)o2)cc(OC)c1OC	66*	0.3	83*	0.2	0.051
CC(=O)c1c(C)[nH]c(C(=O)N2CCN(C(=O)c3ccco3)CC2)c1C	-12	1.1	-9	1.1	0.72
CCOc1cc2c3c(c1)C1(Nc4ccccc4S1)C(=O)N3C(C)(C)CC2C (centres undefined)	88*	0.1	100*	0	-4.2*
NC(=O)c1cc2n(n1)C(C(F)(F)F)CC(c1ccco1)N2 (centres undefined)	-8	1.1	-17	1.2	-1.2
COc1ccc(CN2C(=O)CS(=O)CC2=O)cc1OC	8	0.9	-4	1	-0.13
Cc1ccc(NC(=O)c2ccccc2N(C)S(C)(=O)=O)cc1C	50*	0.5	-5	1	-0.21
Cc1noc(C)c1C(=O)OCC(=O)Nc1cc(Cl)ccc1Oc1ccccc1	39	0.6	63*	0.4	-2.3
CCN(CC)C(=O)CSCc1cnn(-c2ccccc2)c1-n1cccc1	50	0.5	39	0.6	-1.3
COc1ccc(/C=N/NC(=O)C(Cc2c[nH]c3ccccc23)NC(=O)OCC(C)C)cc1[N+](=O)[O-] (centres undefined)	-1	1	24	0.8	/
CC1(C)CC2CC(C)(CN2C(=O)c2cc(-c3ccccc3O)on2)C1 (centres undefined)	54*	0.5	73*	0.3	-0.06
CCOC(=O)c1c(NC(=O)CSc2ncn[nH]2)sc(C)c1C	73*	0.3	85*	0.1	-1.1
O=C(COc1ccccc1Cl)Nc1nc(-c2cccs2)cs1	41	0.6	82*	0.2	-2.9
COc1ccc(C2C(C(=O)Nc3ccccc3)=C(C)N=C3SCC(=O)N32)cc1 (centres undefined)	/	/	/	/	-9.9*
O=C(Nc1ccccc1Cl)N1CCN(c2ccc3nnc(-c4ccc(F)cc4)n3n2)CC1	31	0.7	66*	0.3	/
CC12CCC(C(=O)NCCN3CCCCC3)(CC1=O)C2(C)C (centres undefined)	-23	1.2	-22	1.2	-0.41
COc1cc(/C=N/n2c(SC)nnc(C(C)(C)C)c2=O)ccc1O	31	0.7	38	0.6	0.71
CCOC(=O)C1CCN(C(=O)COC(=O)COc2ccccc2OC)CC1	5	1	-22	1.2	0.021
COC(=O)CSC1=C(C#N)C(c2cccc(F)c2)CC(=O)N1 (centres undefined)	28	0.7	44	0.6	/
SMILES	CYP2C19 inhib	CYP2C19 act	CYP2C9 inh	CYP2C9 activ	Cav32 inh
CCOc1ccccc1N1C(=O)c2ccc(C(=O)Nc3cccnc3)cc2C1=O	57*	0.4	65*	0.3	-2.9*
COc1ccc(CCNC(=O)CC2COc3ccccc3O2)cc1OC (centres undefined)	97*	0	97*	0	-0.14
CC(C)OC(=O)Cn1cnc2ccc(Br)cc2c1=O	68*	0.3	38	0.6	-1.5
COc1ccc(F)cc1CN1CCN(C(=O)CCC(=O)Nc2nnc(C(C)C)s2)CC1	-7	1.1	-6	1.1	-0.62
CCOC1=NC(C(=O)O)c2ccccc2/C(=C(/C)Cl)N1 (centres undefined)	30	0.7	22	0.8	0.67
COc1ccc(CNC(=O)NCc2ccc(OC)c(OC)c2)cc1OC	16	0.8	15	0.9	0.21
